Laboratory results taken from the supplement of paper PMC3334620.
Whole data set: some 33,000 sequences, median “E-score (-0.5 to 0.5)” near -0.041, cut for the highest 2% near 0.37. Many of the other results were omitted from the sample, so the highest values are more common in it than they were.

Each sequence was assayed against T1, Ecm22 (UniProt Q05958) (assay: PBM E-score (8-mer binding enrichment) (E-score (-0.5 to 0.5)); higher = stronger / more preferred TF binding). Conditions: protein concentration: 200 nM; construct: GST-full length.
T1 sequence: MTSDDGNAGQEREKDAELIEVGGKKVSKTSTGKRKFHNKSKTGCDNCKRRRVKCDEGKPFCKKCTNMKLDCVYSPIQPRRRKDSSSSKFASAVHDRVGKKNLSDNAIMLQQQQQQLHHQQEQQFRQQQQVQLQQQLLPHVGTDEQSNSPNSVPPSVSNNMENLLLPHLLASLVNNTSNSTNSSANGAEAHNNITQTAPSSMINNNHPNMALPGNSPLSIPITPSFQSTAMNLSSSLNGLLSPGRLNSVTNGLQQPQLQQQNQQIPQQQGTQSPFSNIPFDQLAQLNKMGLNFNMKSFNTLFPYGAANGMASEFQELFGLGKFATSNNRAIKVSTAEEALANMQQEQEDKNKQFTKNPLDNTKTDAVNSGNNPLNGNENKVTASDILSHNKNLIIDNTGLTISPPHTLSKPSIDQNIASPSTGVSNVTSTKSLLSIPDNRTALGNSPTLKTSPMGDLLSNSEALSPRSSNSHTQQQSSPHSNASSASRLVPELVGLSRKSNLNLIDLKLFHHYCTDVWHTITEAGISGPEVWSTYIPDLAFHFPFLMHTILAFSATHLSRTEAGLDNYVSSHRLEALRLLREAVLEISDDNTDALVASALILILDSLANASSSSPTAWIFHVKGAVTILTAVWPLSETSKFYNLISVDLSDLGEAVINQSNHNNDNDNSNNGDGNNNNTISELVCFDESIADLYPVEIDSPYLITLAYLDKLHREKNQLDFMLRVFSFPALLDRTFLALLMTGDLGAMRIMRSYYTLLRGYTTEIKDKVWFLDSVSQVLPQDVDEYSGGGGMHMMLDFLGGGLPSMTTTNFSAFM
How it was run: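 Each ungapped eight-base word and its reverse complement, pooled, received an E-score from the Universal PBM Analysis Suite. Underlying scans, normalised with masliner, recorded fluorescent anti-GST bound to GST-tagged yeast transcription factors. These were applied at about 100-200 nM to universal all-10-mer Agilent arrays double-stranded by primer extension.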

Sequence | PBM E-score
AAAAACAG | -0.0439
ACGACGCG | 0.407
GATACGAC | 0.464
AGTGTACA | -0.0734
GGCAACTA | -0.282
CAGGCTTA | -0.245
ATACGGGA | 0.389
GACTTAGC | -0.147
CGTTTAGC | 0.464
GTTCGTGA | 0.141
CGTACGAA | 0.448
AAATCTGA | -0.168
CTAACCGC | 0.0805
ACGAGTCA | 0.219
GCGTACGA | 0.448
AGTTCCGA | 0.226
AGTACAAA | 0.0199
TCCGTACA | 0.379
CCATTCCA | -0.228
CATCGTCG | 0.0968
ACAGGTCC | -0.142
AACAGGTA | -0.0274
GACCTTCA | -0.0961
ACGACAGC | 0.319
AAAGCTGT | -0.108

Sequence | PBM E-score
ACGAAGCA | 0.378
CGACGAGC | 0.162
ACGACGAG | 0.38
AGACGGCC | -0.223
CATGCAAC | 0.0872
ACGACAAC | 0.366
CGTTTAAC | 0.465
CATCGTTA | 0.259
ATACGGTA | 0.383
AGATCAGC | -0.106
AACGACCA | 0.424
ACCGTTTC | 0.187
GGTTGTCA | -0.195
AGTGGAGA | -0.128
ACATCGTA | 0.423
ATATACCG | 0.21
AGGCCCCA | -0.182
AACGTTCC | 0.259
ACCAGAAG | -0.0736
CGTGTGCA | -0.0516
ACGCTGCA | -0.0508
CCCTCAAC | -0.248
AACATCGT | 0.264
GCTCGTAC | 0.486
AGCAATAA | -0.127

Sequence | PBM E-score
ACGAACGC | 0.362
GAAAGATC | 0.0489
AATCCATT | 0.0189
TGTGTAAA | -0.0334
GAATTGTC | -0.0741
ACACGAAA | 0.224
CCCCAGCA | -0.237
CATACCAG | -0.0569
GGAACAGA | -0.378
CACGTTAC | -0.046
GACGAATA | 0.0261
AAGAGACG | 0.0921
TAGAACTA | -0.0234
ACTAAACC | -0.00061
CTCGGCAA | 0.106
ATCCGTTA | 0.177
CAAGTGCG | -0.0245
ACAACTCC | -0.151
CGGCGTTA | 0.0563
TAACGAAA | 0.296
TACATGGA | -0.119
GCAGGGGC | -0.243
ACGAACGA | 0.447
GTGTCGTA | 0.445
CCGATACG | 0.326

Sequence | PBM E-score
AGATCGAA | -0.0769
CACAACTC | 0.144
AGGGGAAA | -0.223
CCAAACGG | 0.287
CCATACGA | 0.462
CCACGAAA | -0.0672
CAGGAACA | -0.0447
GGCTCGAA | 0.0317
TTCAAGAA | 0.0932
CTATACGC | 0.403
AGCGACAT | 0.214
CGTACCAA | 0.444
TAGTCCAA | -0.157
CCTTGGCG | -0.159
CGTACACA | 0.402
ACTTTACA | -0.00715
TAACGAGA | 0.369
CGATCAGC | 0.09
GGTATTTA | -0.00022
ATTCTCGA | 0.168
CACTGTCG | 0.109
GCACGGAA | -0.094
AGAGACAT | -0.195
CATGAAAA | 0.00915
ATTTTACC | 0.06

Sequence | PBM E-score
GGTCCACC | -0.214
AGTTACGG | 0.138
CCTTACGA | 0.383
ACATCTAT | 0.0869
ATATCGTG | 0.147
GCCCGTAA | 0.221
ACGTACCC | 0.295
CTTTGGAC | -0.0902
ATTCGTGC | -0.00078
ATTGCGCG | 0.148
CGAACGTA | 0.214
CGTACTGA | 0.32
ACGGGAGC | 0.225
ACCCGTAG | -0.142
GACGAGTC | 0.115
GCAAACAA | 0.0626
GCGAACAC | 0.0536
AGTACCCA | -0.208
CAGGCACG | -0.112
CTACGAGC | 0.413
CACGAACG | 0.312
CGAGTACC | 0.21
GACTCGTA | 0.455
GCACGGGA | 0.0895
GATATAAC | 0.156

Sequence | PBM E-score
AATCGAGC | 0.237
TGTATCAA | -0.0485
CCGGGTAC | 0.291
CTACTTCC | 0.0408
AAACGATT | 0.42
AACCCCGT | 0.0296
GCCTAGCA | -0.213
GGAACGTA | 0.353
GACGATGA | -0.0197
CGCTTGGC | 0.0372
GTCTACCA | -0.215
AGTCCAAA | -0.108
ATACGGAG | 0.385
GATTCGGA | 0.171
CCTTCCGC | -0.184
GGCGTACC | 0.279
AAATAGCT | -0.0997
GCTTACTA | -0.087
ATTTGGCC | -0.258
ACATACGG | 0.321
CCGACGCA | 0.00712
AACGGGCT | 0.16
CACGTACA | 0.216
GACGTACA | 0.211
GGCGTATA | 0.359

Sequence | PBM E-score
ACGATCGT | 0.43
AGACCGCA | -0.0494
AACATACG | 0.373
CCCCTAGC | -0.254
AGTACGGC | 0.339
AGTAGCGA | 0.153
ACGAGTCG | 0.384
TACGATAA | 0.408
GAAGAAGA | -0.0416
CGTTGAGC | 0.0667
GCACGTTA | 0.0282
AGTCGTTC | 0.425
CGCATACG | 0.385
CCACTGCC | -0.0201
ACATTCGG | 0.0251
ACCCGTAT | 0.391
GTCGGTCA | 0.258
CGTACGGC | 0.385
AATAAGGC | -0.225
ACGACTCT | 0.308
TCGAACAA | 0.109
ACGCGGGA | 0.062
CCCGGGAA | -0.0348
ACCGTTCC | 0.434
